Test results: PubChem BioAssay AID1159580 (chemical genetic matrix, 2015)
About 2,000 (36%) of roughly 5,500 compounds were called active. About 18% were inconclusive and are not listed. Cut-off read from the data, not from the text of the source: active = normalized growth mostly below about 0.91 (no sharp cut-off); inconclusive = no clear call, values can overlap the other calls; inactive = mostly above about 0.92. The list shows a part of the results.

Test: chemical genetic growth profiling, strain panel (AID 1159580);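 note: tested at 20 µM; growth read once vehicle control cultures reached saturation at 30 °C; 1 = growth at the plate median or of vehicle wells; lower values mean less growth of the strain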
Conditions: growth OD

Measured: normalized growth

CC(=O)O.CC(=O)O.[Cd]
inactive: S. cerevisiae deletion strains, locus YOL012C, strain htz1 0.261 | S. cerevisiae deletion strains, locus YOR290C, strain snf2, active compounds read low 0.927 | S. cerevisiae deletion strains, locus YPL106C, strain sse1, active compounds read low 1.01
active: S. cerevisiae deletion strains, locus YJR043C, strain POL32, active compounds read low 0.298 | S. cerevisiae deletion strains, locus YJR075W, strain HOC1, active compounds read low 0.202 | S. cerevisiae deletion strains, locus YKL009W, strain mrt4, active compounds read low 0.639 | S. cerevisiae deletion strains, locus YKL068W, active compounds read low 0.651 | S. cerevisiae deletion strains, locus YKL085W, strain MDH1 (second series), active compounds read low 0.372 | S. cerevisiae deletion strains, locus YKL085W, strain MDH1, active compounds read low 0.372 | S. cerevisiae deletion strains, locus YKL160W, strain elf1, active compounds read low 0.533 | S. cerevisiae deletion strains, locus YKL190W, strain CNB1, active compounds read low 0.125 | S. cerevisiae deletion strains, locus YKR001C, strain vps1, active compounds read low 0.12 | S. cerevisiae deletion strains, locus YKR026C, strain gcn3, active compounds read low 0.82 | S. cerevisiae deletion strains, locus YKR091W, strain srl3, active compounds read low 0.793 | S. cerevisiae deletion strains, locus YLL001W, strain dnm1, active compounds read low 0.68 | S. cerevisiae deletion strains, locus YLL026W, active compounds read low 0.603 | S. cerevisiae deletion strains, locus YLL041C, strain sdh2, active compounds read low 0.785 | S. cerevisiae deletion strains, locus YLR027C, strain aat2, active compounds read low 0.664 | S. cerevisiae deletion strains, locus YLR039C, strain RIC1, active compounds read low 0.166 | S. cerevisiae deletion strains, locus YLR058C, strain SHM2, active compounds read low 0.154 | S. cerevisiae deletion strains, locus YLR102C, strain apc9, active compounds read low 0.464 | S. cerevisiae deletion strains, locus YLR221C, strain rsa3, active compounds read low 0.669 | S. cerevisiae deletion strains, locus YLR258W, strain gsy2, active compounds read low 0.698 | S. cerevisiae deletion strains, locus YLR262C, strain YPT6 (second series), active compounds read low 0.403 | S. cerevisiae deletion strains, locus YLR262C, strain YPT6, active compounds read low 0.133 | S. cerevisiae deletion strains, locus YLR268W, strain sec22, active compounds read low 0.158 | S. cerevisiae deletion strains, locus YLR320W, strain mms22, active compounds read low 0.696 | S. cerevisiae deletion strains, locus YLR330W, strain CHS5, active compounds read low 0.811 | S. cerevisiae deletion strains, locus YLR342W, strain FKS1 (second series), active compounds read low 0.311 | S. cerevisiae deletion strains, locus YLR342W, strain FKS1, active compounds read low 0.862 | S. cerevisiae deletion strains, locus YLR357W, strain rsc2, active compounds read low 0.522 | S. cerevisiae deletion strains, locus YLR370C, strain arc18, active compounds read low 0.313 | S. cerevisiae deletion strains, locus YLR371W, strain rom2, active compounds read low 0.188 | S. cerevisiae deletion strains, locus YLR384C, strain iki3, active compounds read low 0.804 | S. cerevisiae deletion strains, locus YLR418C, strain cdc73, active compounds read low 0.175 | S. cerevisiae deletion strains, locus YML016C, strain PPZ1, active compounds read low 0.224 | S. cerevisiae deletion strains, locus YML032C, strain rad52, active compounds read low 0.313 | S. cerevisiae deletion strains, locus YML120C, strain ndi1, active compounds read low 0.695 | S. cerevisiae deletion strains, locus YML124C, strain tub3, active compounds read low 0.304 | S. cerevisiae deletion strains, locus YMR058W, strain fet3, active compounds read low 0.0708 | S. cerevisiae deletion strains, locus YMR078C, strain ctf18, active compounds read low 0.462 | S. cerevisiae deletion strains, locus YMR125W, strain sto1, active compounds read low 0.87 | S. cerevisiae deletion strains, locus YMR129W, active compounds read low 0.802 | S. cerevisiae deletion strains, locus YMR205C, strain PFK2, active compounds read low 0.675 | S. cerevisiae deletion strains, locus YMR223W, strain ubp8, active compounds read low 0.271 | S. cerevisiae deletion strains, locus YMR231W, strain pep5, active compounds read low 0.179 | S. cerevisiae deletion strains, locus YMR263W, strain SAP30, active compounds read low 0.221 | S. cerevisiae deletion strains, locus YMR307W, strain GAS1, active compounds read low 0.172 | S. cerevisiae deletion strains, locus YNL067W, strain RPL9B, active compounds read low 0.289 | S. cerevisiae deletion strains, locus YNL071W, strain lat1, active compounds read low 0.757 | S. cerevisiae deletion strains, locus YNL128W, strain TEP1, active compounds read low 0.234 | S. cerevisiae deletion strains, locus YNL153C, strain GIM3, active compounds read low 0.468 | S. cerevisiae deletion strains, locus YNL209W, strain ssb2, active compounds read low 0.583 | S. cerevisiae deletion strains, locus YNL233W, strain BNI4, active compounds read low 0.394 | S. cerevisiae deletion strains, locus YNL248C, strain rpa49, active compounds read low 0.765 | S. cerevisiae deletion strains, locus YNL250W, strain rad50, active compounds read low 0.269 | S. cerevisiae deletion strains, locus YNL271C, strain bni1, active compounds read low 0.3 | S. cerevisiae deletion strains, locus YNL298W, strain CLA4, active compounds read low 0.345 | S. cerevisiae deletion strains, locus YNL307C, strain MCK1, active compounds read low 0.124 | S. cerevisiae deletion strains, locus YNL322C, strain KRE1 (second series), active compounds read low 0.547 | S. cerevisiae deletion strains, locus YNL322C, strain KRE1, active compounds read low 0.139 | S. cerevisiae deletion strains, locus YNR049C, strain mso1, active compounds read low 0.819 | S. cerevisiae deletion strains, locus YNR052C, strain pop2, active compounds read low 0.164 | S. cerevisiae deletion strains, locus YOL006C, strain TOP1, active compounds read low 0.153 | S. cerevisiae deletion strains, locus YOL147C, strain pex11, active compounds read low 0.32 | S. cerevisiae deletion strains, locus YOR001W, strain rrp6, active compounds read low 0.752 | S. cerevisiae deletion strains, locus YOR061W, strain CKA2, active compounds read low 0.269 | S. cerevisiae deletion strains, locus YOR069W, strain VPS5, active compounds read low 0.222 | S. cerevisiae deletion strains, locus YOR070C, strain gyp1, active compounds read low 0.669 | S. cerevisiae deletion strains, locus YOR080W, strain dia2, active compounds read low 0.851 | S. cerevisiae deletion strains, locus YOR083W, strain WHI5, active compounds read low 0.59 | S. cerevisiae deletion strains, locus YOR106W, strain vam3, active compounds read low 0.408 | S. cerevisiae deletion strains, locus YOR136W, strain idh2, active compounds read low 0.263 | S. cerevisiae deletion strains, locus YOR144C, strain elg1, active compounds read low 0.461 | S. cerevisiae deletion strains, locus YOR184W, strain ser1, active compounds read low 0.25 | S. cerevisiae deletion strains, locus YOR265W, strain rbl2, active compounds read low 0.769 | S. cerevisiae deletion strains, locus YOR270C, strain vph1, active compounds read low 0.405 | S. cerevisiae deletion strains, locus YOR316C, strain cot1, active compounds read low 0.356 | S. cerevisiae deletion strains, locus YPL051W, strain arl3, active compounds read low 0.207 | S. cerevisiae deletion strains, locus YPL055C, strain LGE1, active compounds read low 0.169 | S. cerevisiae deletion strains, locus YPL078C, strain atp4, active compounds read low 0.707 | S. cerevisiae deletion strains, locus YPL240C, strain hsp82, active compounds read low 0.731 | S. cerevisiae deletion strains, locus YPL241C, strain CIN2, active compounds read low 0.271 | S. cerevisiae deletion strains, locus YPR119W, strain clb2, active compounds read low 0.433 | S. cerevisiae deletion strains, locus YPR141C, strain kar3, active compounds read low 0.418 | S. cerevisiae deletion strains, locus YPR163C, strain tif3, active compounds read low 0.441 | S. cerevisiae deletion strains, locus YPR167C, strain met16, active compounds read low 0.387 | S. cerevisiae deletion strains, strain wtn01, active compounds read low 0.254 | S. cerevisiae strains, strain wild type, active compounds read low 0.13
